In PubChem BioAssay AID588676 (Johns Hopkins Ion Channel Center, 2011):
In all, about 310,000 compounds went through this assay and about 3,900 (1.3%) were called active.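 How the source made its calls: active means calcium-response B-score plate-corrected more than 3 library SD below zero, starting fluorescence within 5 deviations, no agonist response on first addition; inactive means the rest.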 The sample as a whole holds a higher share of actives than the screen did. A structure can be active in one record and inactive in another.

Each molecule was assayed against Mas-related G-protein coupled receptor member X1 (Homo sapiens) (UniProt Q96LB2) (assay: antagonists of human MrgX1 receptor, primary screen, HEK293 cells, Fluo-4 calcium flux (AID 588676;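 on B-score: peak minus trough fluorescence over baseline after final BAM8-22 challenge near maximal dose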)). Conditions: Fluo-4, BAM8-22 antagonism, at 10 µM; hits give low values.
Chain of Mas-related G-protein coupled receptor member X1 (Homo sapiens) (Q96LB2 whole entry, looked up): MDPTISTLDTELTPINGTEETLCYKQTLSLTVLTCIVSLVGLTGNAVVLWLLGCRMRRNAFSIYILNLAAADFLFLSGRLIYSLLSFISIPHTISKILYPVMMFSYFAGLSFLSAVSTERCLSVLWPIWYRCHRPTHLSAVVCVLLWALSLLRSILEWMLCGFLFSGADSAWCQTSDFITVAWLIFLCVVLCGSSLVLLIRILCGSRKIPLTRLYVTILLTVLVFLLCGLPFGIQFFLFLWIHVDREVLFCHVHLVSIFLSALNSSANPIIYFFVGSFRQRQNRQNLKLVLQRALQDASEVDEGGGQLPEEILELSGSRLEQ

SMILES | B-score | outcome
Cc1cc(Br)ccc1NC(=O)c1sc2ncn(CC(=O)N3CCN(c4ccccn4)CC3)c(=O)c2c1C | inactive | 
CCOC(=O)Nc1ccc2c(c1)N(C(=O)CCN1CCN(CCO)CC1)c1ccccc1CC2 | -9.01 (active) | 
COc1cccc(-c2cc(C(=O)N/N=C/c3ccc(OC)c(COC(C)=O)c3)c3ccccc3n2)c1 | -7.49 (active) | 
CCOc1cc(S(=O)(=O)NCc2ccc3c(c2)OCO3)ccc1F | inactive | 
Cc1ccc(S(=O)(=O)N2CCN(C)CC2)cc1C(=O)NC1CCCCC1 | inactive | 
CCNC(=O)c1c(O)c2cccc3c2n(c1=O)CC3 | -5.85 (active) | 
CC(=O)c1cc(-c2ccccc2)n(CCC(=O)NC2CCCCCC2)c1C | inactive | 
COC(=O)C1=C(O)/C(=C/c2ccc(OCC(=O)Nc3ccccc3)cc2)N=C1C | inactive | 
Cc1ccn2c(=O)nc(SCC(=O)NCc3ccc(F)cc3)nc2c1 | inactive | 
Cc1ccc(NC(=O)c2nc[nH]c2C(=O)N[C@@H](CCCCNC(=O)OC(C)(C)C)C(=O)OC(C)(C)C)cc1 | -9.54 (active) | 
O=C(Nc1cc(S(=O)(=O)N2CCOCC2)ccc1Cl)c1cc(=O)c2ccccc2o1 | inactive | 
CCC(C(=O)NC1CCCCC1)N(C(=O)c1snc(C(N)=O)c1N)c1ccc(OC)cc1OC (stereo unspecified) | inactive | 
Cn1nccc1C(=O)NC1CCCc2c1cnn2-c1ccc(F)cc1F (stereo unspecified) | inactive | 
NC(=O)C1(C(N)=O)OC1c1ccc(Cl)cc1Cl (stereo unspecified) | inactive | 
Cc1cccc(N2CC(C(=O)Nc3ccccc3N3CCCC3)CC2=O)c1C (stereo unspecified) | inactive | 
Fc1cccc(Cc2noc(CN3CCN(c4cnccn4)CC3)n2)c1 | inactive | 
CCCOc1ccc(NC(=O)CC2C(=O)N(C)C(=S)N2Cc2ccc3c(c2)OCO3)cc1 (stereo unspecified) | inactive | 
O=C(CCn1ccc([N+](=O)[O-])n1)Nc1nccs1 | -5.19 (active) | 
CCOC(=O)[C@H]1[C@H]2COc3ccc(OC)cc3[C@@H]2N2C(=O)c3ccc(F)cc3NC(=O)[C@@]12C | inactive | 
Cc1cc(NC(=O)/C=C/C(=O)N(c2ccccc2C)C(C(=O)NC2CCCC2)c2ccc(F)cc2)no1 (stereo unspecified) | inactive | 
O=C(NC1CCCC1)C(c1ccc(Cl)cc1)N(C(=O)c1csnn1)C1CC1 (stereo unspecified) | inactive | 
CCOC(=O)c1c(S(=O)(=O)Nc2cccc(Cl)c2)c(C)n(C)c1C | inactive | 
CCN(CC)CC(=O)Nc1nn(-c2ccccc2)nc1C(N)=O | -7.03 (active) | 
Cc1ccccc1OCC(=O)NNC(=O)c1cc(S(=O)(=O)N(C)C)ccc1N1CCCC1 | -7.66 (active) | 
S=C(NCc1ccc(Cl)cc1)NC1CCCCC1 | inactive | 
O=S(=O)(ON(c1ccccc1)S(=O)(=O)c1ccccc1)c1ccccc1 | inactive | 
O=C(COC(=O)C1CCN(S(=O)(=O)c2ccc3c(c2)OCCO3)CC1)Nc1ccccc1OC(F)F | -5.02 (active) | 

SMILES | B-score | outcome
O=C(Nc1ccc(Br)cc1F)C1CC(=O)N(C2CCCCC2)C1 (stereo unspecified) | -6.01 (active) | 
Cc1ccc(S(=O)(=O)N2CCN(S(=O)(=O)N3CCOCC3)CC2)cc1 | inactive | 
COc1cccc(N(Cc2nnc3n2CCCCC3)C(=O)Nc2ccccc2F)c1 | inactive | 
COc1ccc(S(=O)(=O)N2CCN(C(=O)NC3CCCCC3)CC2)cc1 | -4.64 (active) | 
COc1cccc2cc(C(N)=O)/c(=N\NC(=O)c3ccccc3)oc12 | inactive | 
O=c1cc(CO)oc(C(Nc2cccc(C(F)(F)F)c2)c2ccccn2)c1O (stereo unspecified) | inactive | 
O=c1cc(CSc2ccccn2)nc(N2CCN(c3ccccc3)CC2)[nH]1 | -4.82 (active) | 
CC(C)CC(O)C1CCN(C(=O)CCc2nnc(-c3ccc4c(c3)OCO4)o2)CC1 (stereo unspecified) | inactive | 
CNC(=S)N/N=C/c1ccc(OCc2ccccc2)c(Br)c1 | inactive | 
COc1ccc(N2CC(NS(=O)(=O)c3ccc4ccccc4c3)CC2=O)cc1 (stereo unspecified) | inactive | 
Cc1nn(-c2ccccc2)c(C)c1NC(=O)COc1ccc(Cl)cc1Cl | -5.44 (active) | 
Nc1cc(OC(=O)c2ccccc2Br)nn1S(=O)(=O)c1ccccc1 | inactive | 
CC(=O)N1CCN(C(=O)c2cc(-c3ccc(Cl)s3)nc3ccccc23)CC1 | inactive | 
COc1ccc([N+](=O)[O-])cc1N(CC(=O)Nc1ccccc1C(=O)N1CCOCC1)S(C)(=O)=O | inactive | 
CN(CCc1ccccn1)C(=O)CCC1CCCN(Cc2ccccc2OC(F)F)C1 (stereo unspecified) | inactive | 
Cc1ccc(S(=O)(=O)N2CCN(C(=O)c3ccccc3-c3nc4ccccc4s3)CC2)c(C)c1 | -4.66 (active) | 
C/C(=N/O)c1ccc(N2C(=O)C3C4C=CC(C3C2=O)C2C3C(=O)N(c5ccc(/C(C)=N/O)cc5)C(=O)C3C42)cc1 (stereo unspecified) | inactive | 
CCc1cc2c(SCC(=O)Nc3ncc(Cl)c(C)c3Cl)ncnc2s1 | -4.97 (active) | 
Cc1cc(Nc2cc(N3CCN(C)CC3)nc(Sc3ccc(NC(=O)C4CC4)cc3)n2)n[nH]1 | -6.92 (active) | 
O=C(Cc1nc2ccccc2[nH]c1=O)c1ccc(Cl)cc1 | -5.73 (active) | 
Cc1nc(N2CCN(c3ccccn3)CC2)c2c(C)c(C(=O)Nc3ccc(F)cc3)sc2n1 | inactive | 
CCCNC(=O)CSc1nc(Cc2ccccc2)nc2ccccc12 | inactive | 
C=CCn1c(=NC(=O)c2cccs2)sc2cc(NC(C)=O)ccc21 | inactive | 
CC(C)c1ccc2c(c1)c(SC(C)(C)C)c(CC(C)(C)C(=O)O)n2Cc1ccc(Cl)cc1 | -4.82 (active) | inactive
CCOc1ccc(Nc2nc(Cc3nnc(SCC(=O)c4ccc(C)cc4)o3)cs2)cc1 | inactive | 
CCOc1cc(/C=N/NC(=O)c2cc(-c3ccccc3)nc3ccccc23)ccc1O | inactive | 
CN(CC(=O)NCCN1CCOCC1)S(=O)(=O)c1ccc(F)cc1 | inactive | 

SMILES | B-score | outcome
O=c1c2cc(Br)ccc2nc(-c2cccc(Cl)c2)n1O | inactive | 
O=C(CSCc1ccc([N+](=O)[O-])cc1)NCCSCc1ccccc1 | inactive | 
Cc1ccc(C)c(N2CCN(C(=O)Cn3ncn4cccc4c3=O)CC2)c1 | inactive | 
OC(COc1ccc2ccccc2c1)Cn1cncn1 (stereo unspecified) | inactive | 
O=C(NCC(c1cccs1)N1CCOCC1)c1cc(Cl)ccc1[N+](=O)[O-] (stereo unspecified) | inactive | 
CN(c1cccc(NC(=O)c2ccc(CN3CCc4ccccc4C3)cc2)c1)S(C)(=O)=O | inactive | 
O=C(Nc1cccc(-c2nc3ccccc3[nH]2)c1)c1ccc(C(=O)Nc2cccc(-c3nc4ccccc4[nH]3)c2)cc1 | inactive | 
Cc1ccc(C(=O)COC(=O)CCN2C(=O)C3C4CC(C(Br)C4Br)C3C2=O)cc1 (stereo unspecified) | -9.31 (active) | 
COc1cc2ccccc2cc1C(=O)N(CCN(C)C)c1nc2c(F)cccc2s1 | inactive | 
Cc1ccc(Nc2cc(C)nc3c(C)ccc([N+](=O)[O-])c23)cc1 | inactive | 
COc1ccc(C(=O)N(Cc2ccc(N(C)C)cc2)C2CCS(=O)(=O)C2)cc1 (stereo unspecified) | inactive | 
Clc1ccc(CSc2nnc3c(n2)[nH]c2ccccc23)cc1 | inactive | 
Cc1ccc(C(=O)N/C(=C\c2ccco2)C(=O)NC2CCS(=O)(=O)C2)cc1 (stereo unspecified) | inactive | 
COc1ccc(OCCCC(=O)OC(C)C(=O)Nc2ccccc2[N+](=O)[O-])cc1 (stereo unspecified) | inactive | 
COc1ccccc1CNC(=O)C1CCN(S(=O)(=O)c2ccc3c(c2)OCCO3)CC1 | inactive | 
CCOCCCNC(=O)C1(O)c2cc(Br)ccc2NC(=O)N1c1ccc(C)c(C)c1 (stereo unspecified) | inactive | 
CC(CCc1ccccc1)NC(=O)c1cnc(Cl)c(Cl)c1 (stereo unspecified) | inactive | 
C=CCn1cnc2scc(-c3ccccc3)c2c1=O | inactive | 
Cc1cc(C)c(S(=O)(=O)NCC2CCC(C(=O)NCc3ccc4c(c3)OCO4)CC2)c(C)c1 (stereo unspecified) | inactive | 
c1ccc(COc2ccccc2CNCc2cccnc2)cc1 | -6.34 (active) | 
O=C(NC(=S)Nc1cccc(-c2ccc(CO)o2)c1)c1cccs1 | inactive | 
O=C(Cc1ccccc1)Nc1ccc(NC(=O)c2cccnc2)cc1 | inactive | 
O=C1c2ccccc2C(Nc2ccc3c(c2)OCCO3)N1Cc1ccco1 (stereo unspecified) | inactive | 
Cc1ccc(N2C(=O)CC(NCc3ccc4c(c3)OCO4)C2=O)cc1Cl (stereo unspecified) | inactive | 
CCc1ccc(-c2cc3c(=O)n(CC(=O)NCCCN4CCN(Cc5ccccc5)CC4)nc(C)n3n2)cc1 | inactive | 
CCOc1ccc(CCNC(=O)C2CCN(c3ccc(N4CCOCC4)nn3)CC2)cc1OCC | inactive | 
Cc1ccc(OCc2nc3ccccc3n2C)cc1 | inactive | 

SMILES | B-score | outcome
CN1CCC(=O)N([C@H](CO)Cc2ccccc2)CC1 | inactive | 
COc1ccc(C(=O)Cc2cnn(-c3ccccc3)c2)c(O)c1 | inactive | 
O=c1[nH]n2c(=O)c3c([nH]c2c1N=Nc1ccccc1)CCC3 | inactive | 
CCOc1ccc(NC(=O)CCNC(=O)c2ccc(Br)cc2)cc1 | -4.98 (active) | 
CC1(C(=O)NNC(=S)NCC2CCCO2)CC1(Cl)Cl (stereo unspecified) | -5.39 (active) | 
COC(=O)c1sc(-c2ccc(C(C)(C)C)cc2)cc1NC(=O)/C=C/C(=O)O | -9.91 (active) | 
Cc1cc(Cl)ccc1NC(=S)NCCCN1CCCC1=O | inactive | 
Cc1cccc2c1-c1sc(C(=O)NCCCN3CCc4ccccc4C3)cc1CO2 | inactive | 
CCOC(=O)C1=C(c2ccc(OC)cc2)C(=O)c2ccccc2C1=O | inactive | 
Cc1cccc(-[n+]2c(-c3cccc(Br)c3)[nH]c3nc4ccccc4nc32)c1 | inactive | 
O=[N+]([O-])c1ccc(Oc2ccc(F)cc2Br)c2ccncc12 | inactive | 
Cc1nn(Cc2ccccc2)c2c1C(c1ccccc1)C(C#N)=C(N)O2 (stereo unspecified) | inactive | 
Cc1cccc(OCC(O)Cn2c(N3CCCCC3)nc3c2c(=O)[nH]c(=O)n3C)c1 (stereo unspecified) | inactive | 
COc1ccc(/C=N/NC(=O)c2cc(-c3cccc(C)c3)nc3ccccc23)cc1O | inactive | 
CN(C)CCNC(=O)Cc1ccc([N+](=O)[O-])cc1 | -6.37 (active) | 
CCN(CC)C(=O)CSc1nnc(CNc2ccc(F)cc2)n1Cc1ccco1 | inactive | 
O=C(Cn1cc(C(=O)C2CC2)c2ccccc21)Nc1ccccc1Cl | inactive | 
Cc1ccc(Cc2cnc(N)s2)o1 | -6.78 (active) | 
CCOc1ccccc1C1CC(c2ccc(Cl)cc2)Nc2nc(N)nn21 (stereo unspecified) | -7.74 (active) | 
COc1ccc(NC(=O)CCC(=O)N2CCN(S(=O)(=O)c3ccc(C)cc3)CC2)c(OC)c1 | inactive | 
Cc1c(C=O)c2ccccn2c1C(=O)c1ccncc1 | inactive | 
CCOc1ccc(-n2cnc3c(=O)[nH]c(N)nc32)cc1 | inactive | 
CCCCC1(C(=O)OCC)NC(c2ccc(O)cc2)C2C(=O)N(c3ccccc3)C(=O)C21 (stereo unspecified) | inactive | 
O=[N+]([O-])c1ccc(NCCCN2CCOCC2)c(Cl)c1 | inactive | 
